Experimental findings from PubChem BioAssay AID588832 (Broad Institute, 2011) are described below.

Among all 8,000 compounds or so, fewer than 10 were called active. A selection follows. A number with no mark means an inactive call. The rule behind the calls is not given here.

As a reminder, the inhibition is the relative decrease from the control value, in per cent.

The test system of this assay is hedgehog, isoform A (Drosophila melanogaster). Briefly: Drosophila hedgehog isoform A inhibitors, primary screen, biochemical, plate reader, single concentration (AID 588832).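 Note: 0% = neutral control wells and 100% = positive control wells.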 Particulars: Biochemical plate reader assay, at 30.3 µM, hits give high values.
Consider `CC(C)OC(=O)c1nnc(Cc2ccc(Cl)cc2)o1`, for which the inhibition was 20%.
Next, `COc1cc2c(cc1OC)CN(C(=O)c1ccc3[nH]c(C)c(C)c3c1)CC2`: 8.74%; `COc1cccc(-c2nc(C(=O)NCC3CCCO3)cc3c2[nH]c2ccccc23)c1` (centres undefined): 0.0615%.
As to `CCC(NS(=O)(=O)c1ccc(C)cc1)C(=O)N1CCN(c2ccccn2)CC1` (centres undefined), the inhibition was 20.8%.
With `CCOC(=O)N1CCC(N2Cc3cccc(C(=O)N4CCN(C5CCCCC5)CC4)c3C2=O)CC1`, the inhibition was 5.77%.
As for `CCOCCn1c(SCc2ccc(F)cc2)nc2c1c(=O)[nH]c(=O)n2C`, the figure is -3.67%; as for `COc1cc(OC)c(NS(=O)(=O)c2coc(C(N)=O)c2)cc1Cl`, 25%.
As for `Cn1cccc1Cc1nnc(SCC(=O)Nc2ccc(F)cc2)n1CCc1ccccc1`, the figure is 17.4%.
As for `CCCc1cc(C(=O)NCC(C)C)no1`, the figure is 5.23%; as for `Cc1cc(Nc2cccc(F)c2)n2nc(C)nc2n1`, -2.57%; as for `Cc1ccc(S(=O)(=O)NCc2ccc3c(c2)cc(C)n3C)cc1`, 11.8%.
For the compound `CCc1ccc(NC(=O)CSc2nnc(Cn3c(=O)sc4ccccc43)n2C)cc1`, the inhibition was 16.7%.
As for `CCOc1ccc(NC(=O)c2cccc(NC3=NC4CS(=O)(=O)CC4S3)c2)cc1` (centres undefined), the figure is 5.12%; as for `O=C(Cn1cnc2c(nnn2Cc2ccccc2)c1=O)NCc1ccco1`, 2.73%; as for `CC1(C)Cc2c(C#N)c(NC3CCCCC3)nc(-c3ccco3)c2CO1`, 3.64%.
Next, `CCOc1ccc(NC(=O)CS(=O)(=O)c2cn(C)c3ccccc23)cc1`: 7.96%; `COc1cc(OC)cc(C(=O)OCn2nnc3ccccc3c2=O)c1`: 0%; `Cc1cccc(-n2c(CNC(=O)c3ccccc3)nnc2SCC(=O)Nc2nccs2)c1`: 12.5%.
As for `COc1ccc(CNS(=O)(=O)c2cc3c(cc2Cl)NC(=O)CO3)cc1`, the figure is 7.24%; as for `O=C1C=C(O)c2c(O)cc(O)c(O)c2C1=O`, 93.1% (active); as for `CC(=O)c1ccc(N2CCN(C(=O)c3ccc(NC4=NC5CS(=O)(=O)CC5S4)cc3)CC2)cc1` (centres undefined), 3.39%.
Regarding `Cc1c(C)c2c(OCC(=O)N[C@@H](Cc3ccccc3)C(=O)O)cc3c(c2oc1=O)CCC(C)(C)O3`, the inhibition is -1.79%.
For the compound `Cc1ccc(-c2nc3cccnc3s2)cc1NS(=O)(=O)c1ccc2c(c1)CCCC2`, the inhibition is 6.78%.
Next, `COc1cc2cccc(OC)c(=O)c2c(OC)c1OC`: -1.79%; `O=C(Nc1ccc(F)cc1F)C1CCN(c2ncnc3c2sc2cccc(F)c23)CC1`: 7.02%.
As for `CCOC(=O)C(C)n1cnc2c(nnn2-c2ccc(F)cc2)c1=O` (centres undefined), the inhibition is 7.02%.
As for `Cc1cc(NS(=O)(=O)c2ccc(NC(=O)c3cnc4scc(C)n4c3=O)cc2)nc(C)n1`, the figure is 6.2%.
Next, `COc1ccc(N(C(=O)c2ccncc2)S(=O)(=O)c2ccc(OC)c(OC)c2)cc1`: 11.1%; `O=C(Nc1ccccc1)N1CCC(n2c(=O)[nH]c3ccccc32)CC1`: 11.9%; `Cn1c(=O)cc(N2CCc3ccccc32)[nH]c1=O`: 1.79%.
Regarding `CC1Cc2ccccc2N1C(=O)c1cnc2sccn2c1=O` (centres undefined), the inhibition is -0.943%.
On to `CCCNC(=O)CS(=O)(=O)Cc1nc(-c2ccccc2C)oc1C`, for which the inhibition is 24.1%.
Take `Cn1c(C(=O)NCCN2CCc3ccccc3C2)cc2c(=O)n(C)c3ccccc3c21`: the inhibition was 20.8%.
Take `CCOc1ccc(C2C(C(=O)Nc3ccc(F)cc3)=C(C)Nc3nc(CCCO)nn32)cc1` (centres undefined): the inhibition is 10%.
On to `Cc1ccc(S(=O)(=O)Nc2ccc(O)c3ncccc23)cc1`, for which the inhibition is 64.4% (active).
On to `CC(=O)Oc1cc2cccc(OC(C)=O)c(=O)c2c(OC(C)=O)c1OC(C)=O`, for which the inhibition was 57.6% (active).
As to `Cc1ccc2c(c1)N(CC(=O)NC1CCCC1)C(=O)c1cccnc1O2`, the inhibition was 16.7%.
Next, `Cc1cnc(NC(=O)CSc2nnc(COc3c(C)cccc3C)o2)s1`: 10%; `O=C(O)c1cccc(N2C(=O)C3CC=C(Cl)CC3C2=O)c1` (centres undefined): 14.9%.
As for `Cc1cc(NC(=O)c2noc3c2CCc2ccccc2-3)n(-c2ccccc2)n1`, the figure is 3.64%; as for `Clc1ccccc1C1CC(c2ccccc2)Nc2ncnn21` (centres undefined), 8.33%.
Next, `Nc1nonc1-n1nnc(C(=O)N/N=C/c2ccc(O)cc2)c1CN1CCCCCC1`: -1.79%; `Cc1ccc2c(c1)N(C(=O)CCC(=O)NCCCN1CCOCC1)CC(C)O2` (centres undefined): 7.08%.
With `O=C1C=C(O)c2cccc(O)c2C1=O`, the inhibition is 9.84%.
As for `Cc1cc2c(cc1S(=O)(=O)N1CCCCC1)OCC(=O)N2`, the figure is 10.9%.
For `CCCCOC(=O)c1cc(=O)[nH]c(=O)[nH]1`, the inhibition was 5.12%.
Next, `Cn1cc(S(=O)(=O)N2CCc3ccccc32)cc1C(=O)NC1CCCCC1`: 10.2%; `CC1CC(=O)c2c(cc3c(-c4c(O)cc(O)c5c(O)c6c(cc45)OC(C)CC6=O)c(O)cc(O)c3c2O)O1` (centres undefined): 6.56%.
As for `Cc1ccc(NC(=S)NCc2ccc3[nH]c4c(c3c2)CCCC4)cc1`, the figure is 4.39%; as for `O=C(COC(=O)C1CC(=O)N(C2CCCCC2)C1)c1ccc(F)cc1` (centres undefined), 15%.
As for `CC(C)(O)CCCC(C)(O)c1ccc(C(=O)O)cc1O` (centres undefined), the figure is 6.9%; as for `CC1CCN(Cc2ccc(NC(=O)C3CCN(c4nnc(-n5cccc5)s4)CC3)cc2)CC1`, 1.99%.
In the case of `CCCCC(NC(C)=O)c1nc2ccccc2[nH]1` (centres undefined), the inhibition was 5.42%.
Next, `Cc1nc2sc(C(c3ccccc3)N3CCN(C)CC3)c(O)n2n1` (centres undefined): 14.5%; `COc1ccc(NC(=O)c2cc(CC(C)C)on2)cc1OC`: 8.45%; `COc1ccccc1C(=O)OCn1nnc2ccccc2c1=O`: -5%.
Next, `CC(C)COC(=O)C1C2C=CC3(CN(C4CCCC4)C(=O)C13)O2` (centres undefined): 8.33%; `CCN1C(=O)c2ccccc2S(=O)c2ccc(C(=O)NCCCN3CCCC3=O)cc21` (centres undefined): -4.3%; `COc1cccc(CNC(=O)COc2cc3c(c4oc(=O)cc(C)c24)CCC(C)(C)O3)c1`: -8.44%.
